High-throughput results from PubChem BioAssay.
HSD17B inhib = HSD17B dehydrogenase inhibition; hit rate 7.6% among 75,000; Q99714; recombinant HSD17B10, NADH fluorescence kinetic; Potency, µM (series often up to 57.1 µM), hits mostly inhibitors;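 also: the protocol describes HADH2 (HSD17B10) and not the HSD17B4 of the title; nearly all actives have a fitted effect of over 70% in size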
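Enzyme plus compound, 15 min room temperature; substrate mix added (NAD+ 1 mM, beta-hydroxybutyryl-CoA 90 uM final); plates read kinetically for NADH fluorescence. HADH2 was His-tagged, E. coli-derived, 20 nM.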
CRE-bla Fsk = alters forskolin-stimulated CRE reporter signaling in CHO cells. CHO CRE-bla reporter (cAMP response element driving beta-lactamase), forskolin EC10, beta-lactamase ratio. Potency, µM (titrated, usually from 38.2 µM), usual class: activators. hit rate 2.5% among 71,000. AID 662; active = well fitted activation curve with a large enough effect in the signal ratio, with a control signal flat, not every such curve was filed as active; inconclusive = small, poorly fitted or top-dose-only effect, or effect the other way, or a change in a side signal; the % refers to the signal ratio
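Cells were plated overnight at 37 °C, exposed to compound titrations plus EC10 NKH 477 for 3 h, then given CCF4 dye for 2 h at room temperature. Blue/green (460/530 nm) ratio was converted to %Activity and AC50 values calculated.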
AID923 = qHTS Assay for Allosteric/Competitive Inhibitors of Caspase-1: Spectroscopic Profiling in AFC Spectral Region | compound fluorescence, AFC spectral region (405/520 nm) | Potency, µM (series often up to 57.5 µM), actives largely listed as activators | hit rate 1.1% among 75,000
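Titrations up to 57 uM read every 20 sec for 3 min (405/520 nm) with 50 nM caspase 1 and 5 uM Ac-WEHD-AFC, pH 7.5 HEPES buffer. Fluorescence-vs-time intercept gave baseline, scaled against on-plate AFC standard.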
4MU fluor = 4-MU region autofluorescence. compound autofluorescence, 340/450 nm, 4-MU equivalents; stronger effect = higher value. max dye-equivalent concentration, M. hit rate 11% among 59,000. AID 589; in the data active = max dye-equivalent concentration above about 10 nM; inconclusive = mostly about 1.1 nM to 9.6 nM
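Compounds in 100 mM Tris, pH 8.0, sat 15 min at room temperature before fluorescence was read at 340 nm excitation/450 nm emission; a per-plate six-point 4-MU standard curve converted signals to dye-equivalent concentration at each compound concentration.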
HADH2 inh = blocks human hydroxyacyl-CoA dehydrogenase type II; AID 886; Q99714; recombinant HADH2, NADH fluorescence, beta-hydroxybutyryl-CoA; hit rate 3.4% among 73,000; Potency, µM (top dose mostly 57.1 µM), usual class: inhibitors; also: nearly all actives have a fitted effect of over 60% in size
Target sequence (Q99714 whole entry, looked up, one chain of several): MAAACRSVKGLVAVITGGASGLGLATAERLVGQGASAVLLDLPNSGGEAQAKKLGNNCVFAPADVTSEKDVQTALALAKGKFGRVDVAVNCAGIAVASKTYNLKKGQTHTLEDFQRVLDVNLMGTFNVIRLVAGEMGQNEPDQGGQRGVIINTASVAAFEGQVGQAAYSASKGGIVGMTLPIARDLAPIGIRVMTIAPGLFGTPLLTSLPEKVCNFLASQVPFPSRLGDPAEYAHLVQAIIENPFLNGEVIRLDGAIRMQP
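E. coli-expressed His-tagged HADH2 tested at 20 nM in alkaline Tris buffer (pH 9.0); oxidation of 90 uM beta-hydroxybutyryl-CoA with 1 mM NAD+ tracked fluorimetrically for 4 min.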
A350 fluor = compound fluoresces in the Alexa 350 spectral region. Compound autofluorescence, 340/450 nm, Alexa 350 dye-equivalents; stronger effect = higher value. max dye-equivalent concentration, M. hit rate 11% among 59,000. AID 590; in the data active = max dye-equivalent concentration above about 10 nM; inconclusive = mostly about 1.1 nM to 9.6 nM
Large screens that a line does not name were inactive; ! = not active in a repeat. A selection: hits, their analogues and other compounds. The true share with any hit is near 14%. Unless noted, calls follow the shape of the dose curve; as a rule, active = well fitted curve in the direction sought with a large enough effect; inconclusive = small, poorly fitted or top-dose-only effect, or another doubt; inactive = no such curve, though single readings can be large; an effect the other way counts as inactive or inconclusive.

CCOC(=O)N1CCN(C(=O)c2ccc3c(=O)n(CCc4ccccc4)c(=O)[nH]c3c2)CC1	HSD17B inhib 13µM, A350 fluor inconclusive
O=C(NC1CCCCC1)N1CCC(c2nc3ccc(Cl)cc3[nH]2)CC1	CRE-bla Fsk inconclusive
CC(CSc1nc2ccccc2s1)Cn1c(N2CCCC2)nc2c1c(=O)[nH]c(=O)n2C (stereo unspecified)	CRE-bla Fsk inconclusive, 4MU fluor 7.06e-08M, A350 fluor 9.1e-08M
c1ccc(C2C3=C(CCCC3)Nc3ncnn32)cc1 (stereo unspecified)	A350 fluor inconclusive
COc1ccccc1N1CCN(C(=O)CSc2nc3ncnc(N)c3[nH]2)CC1	A350 fluor inconclusive
COc1ccc(C)cc1NC(=O)c1cc2cc3ccc(C)cc3nc2o1	CRE-bla Fsk inconclusive, 4MU fluor 4.6e-08M, A350 fluor 4.3e-08M
CC1CC(=O)C2=C(C1)Nc1ncnn1C2c1ccccc1 (stereo unspecified)	4MU fluor 2.5e-08M, A350 fluor 2.9e-08M
CCc1nc(N2CCN(C(=O)c3ccco3)CC2)c2oc3ccccc3c2n1	CRE-bla Fsk 3.2µM, 4MU fluor inconclusive, A350 fluor inconclusive
O=C(Nc1cccc(-c2cn3ccccc3n2)c1)c1cnccn1	CRE-bla Fsk inconclusive
CCn1c(=O)[nH]c2cc(C(=O)N3CCN(c4ccccc4)CC3)ccc2c1=O	none
CCOC(=O)c1c(C)cccc1OCC(N)=O	4MU fluor 1.3e-06M, A350 fluor 1.4e-06M (no result: HSD17B inhib, CRE-bla Fsk, AID923, HADH2 inh)
CCC(C)(C(=O)NC1CCCC1)N(C(=O)c1cnccn1)c1ccccc1 (stereo unspecified)	none (no result: 4MU fluor, A350 fluor)
CC(C)COC(=O)Cc1c(O)c2ccccc2[nH]c1=O	HSD17B inhib 31.6µM, HADH2 inh inconclusive (no result: 4MU fluor, A350 fluor)
COCCn1cc(C(=O)NCc2cccs2)c2c3ccccc3n(C)c2c1=O	HSD17B inhib 25µM, CRE-bla Fsk inconclusive, 4MU fluor 6.3e-08M, A350 fluor 6.7e-08M
Cc1nn(-c2ccc(S(=O)(=O)O)cc2)c(O)c1N=Nc1ccc(-c2ccc(N=Nc3ccc4c(S(=O)(=O)O)cc(S(=O)(=O)O)c(N)c4c3O)c(O)c2)cc1O.[Cu].[Cu]	HSD17B inhib 1µM
O=C(c1ccccc1)c1ccc2n1CC[C@H]2C(=O)O	4MU fluor 1.8e-08M!, A350 fluor 3.2e-08M!
CCOC(=O)C1=C(N)Oc2cc(C)n(C)c(=O)c2C1c1ccncc1 (stereo unspecified)	A350 fluor inconclusive
COc1ccc(NS(=O)(=O)c2ccc(OCC(=O)N3CCCC3)cc2)cc1	A350 fluor inconclusive
COC(=O)Cn1cnc2c(nnn2-c2cccc(Cl)c2)c1=O	none (no result: 4MU fluor, A350 fluor)
O=C(/C=C/c1ccc2c(c1)OCO2)c1cccs1	HSD17B inhib 31.6µM (no result: CRE-bla Fsk, 4MU fluor, HADH2 inh, A350 fluor)
COc1cccc(-c2ccc3ncnc(NCCc4c[nH]c5ccc(OC)cc45)c3c2)c1	none
CN(C)c1ccc(/C=N\NC(=O)c2cnc3ccccc3c2)cc1	none
CCOC(=O)CSc1nc2ccccc2c(=O)n1C	4MU fluor 6.93e-06M, A350 fluor 7.82e-06M (no result: HSD17B inhib, CRE-bla Fsk, AID923, HADH2 inh)
CC(C)(C)c1ccc(S(=O)(=O)N2CCN(CCC#N)CC2)cc1	none (no result: 4MU fluor, A350 fluor)
Nc1nc2n(n1)C(c1ccc(F)cc1)CC(c1ccc(F)cc1)N2 (stereo unspecified)	4MU fluor 9.11e-08M, A350 fluor 1.22e-07M (no result: HSD17B inhib, CRE-bla Fsk, AID923, HADH2 inh)
CCOC(=O)N1CCN(C(=O)c2ccc(C)c(S(=O)(=O)Nc3ccccc3)c2)CC1	HSD17B inhib 25µM, 4MU fluor 2e-07M, HADH2 inh inconclusive, A350 fluor 2.5e-07M
Cn1c(SCC(=O)Nc2cccc3ccccc23)nc(O)cc1=O	none
COc1cc(-c2ccc(N=Nc3ccc4c(S(=O)(=O)O)cc(S(=O)(=O)O)c(N)c4c3O)c(OC)c2)ccc1N=Nc1ccc2c(S(=O)(=O)O)cc(S(=O)(=O)O)c(N)c2c1O	HSD17B inhib 2µM, CRE-bla Fsk inconclusive, 4MU fluor inconclusive, HADH2 inh 10µM, A350 fluor inconclusive
O=C(O)/C=C\C=C/c1ccc2c(c1)OCO2	HSD17B inhib inconclusive, 4MU fluor 1.44e-08M, HADH2 inh inconclusive, A350 fluor 1.28e-08M
CCCCCCNC(=O)Cc1c(O)c2ccccc2[nH]c1=O	HSD17B inhib 31.6µM
COc1cccc(OCCCN2CCCCC2)c1	none (no result: 4MU fluor, A350 fluor)
Cc1ccc2c(c1)c1c3n2CCN[C@H]3CCC1	HSD17B inhib 25µM, CRE-bla Fsk inconclusive
Cc1ccccc1NS(=O)(=O)c1ccc(OCC(=O)N2CCCC2)cc1	HSD17B inhib 32µM, 4MU fluor 4.3e-07M, A350 fluor 3.7e-07M
Fc1ccc(Cc2nnc(-c3cccs3)o2)cc1	none (no result: 4MU fluor, A350 fluor)
CC(C)CCn1c(Sc2nc3ccccc3s2)nc2c1c(=O)[nH]c(=O)n2C	CRE-bla Fsk 10µM
S=C(Nc1ccccn1)c1ccccn1	HADH2 inh 6.3µM (no result: 4MU fluor, A350 fluor)
CCc1nc(Nc2ccc(N3CCN(C(C)=O)CC3)cc2)c2oc3ccccc3c2n1	CRE-bla Fsk 1.3µM
CCn1cc(C(=O)OCC(=O)OC2CC(C)CCC2C(C)C)c(=O)c2ccc(C)nc21 (stereo unspecified)	CRE-bla Fsk inconclusive
O=C(Oc1ccc2c(c1)OCO2)c1cccs1	CRE-bla Fsk inconclusive
COc1ccc2c(=O)c(C(=O)NCCc3ccc(OC)c(OC)c3)c[nH]c2c1	CRE-bla Fsk 13µM
CC(C)CCn1cnc2c(cnn2-c2ccc(F)cc2)c1=O	CRE-bla Fsk inconclusive
CN(C)c1oc(-c2cccs2)nc1C#N	4MU fluor 3.8e-06M, A350 fluor 4.3e-06M (no result: HSD17B inhib, CRE-bla Fsk, AID923, HADH2 inh)
Cc1nc2ccccc2c2oc(C(=O)NCCN3CCN(C)CC3)cc12	CRE-bla Fsk inconclusive (no result: 4MU fluor, A350 fluor)
COc1ccc(OC)c(C2C(C(C)=O)=C(O)C(=O)N2c2ccc(O)cc2)c1 (stereo unspecified)	CRE-bla Fsk inconclusive, 4MU fluor inconclusive, A350 fluor inconclusive
CC(=O)c1sc(-c2c(C)nc3sccn23)nc1C1CCCC1	CRE-bla Fsk inconclusive, 4MU fluor 2.04e-08M, A350 fluor 2.4e-08M
CS(=O)(=O)N1CCC(NC(=O)Cc2ccccc2)CC1	none
Cc1nc2ccccc2c2oc(C(=O)N3CCc4ccccc4C3)cc12	HSD17B inhib inconclusive, CRE-bla Fsk inconclusive (no result: 4MU fluor, A350 fluor)
N#CC1=C2SCN(Cc3ccccc3)CN2C(=O)CC1c1ccc2c(c1)OCO2 (stereo unspecified)	HSD17B inhib inconclusive, CRE-bla Fsk inconclusive, HADH2 inh 2.5µM, A350 fluor inconclusive
N#Cc1ccsc1NC(=O)COC(=O)CCCSc1nc2ccccc2s1	CRE-bla Fsk inconclusive, 4MU fluor inconclusive, HADH2 inh inconclusive, A350 fluor inconclusive
